Assay results from PubChem BioAssay (NCI).
Where “and” joins values, the source holds several entries; their conditions need not be identical. Identical values can stand only once. This is part of a sample that, as a whole, favours compounds with a hit. Of some 79,000 tested, about 15% had one in any assay. Unmarked numbers belong to inactive results. Calls of active or inactive are those of the source. Rule as the data show it: active = growth inhibition above about 70%; inactive = the rest.

Experiments:
[1] = NCI Yeast Anticancer Drug Screen. Data for the mec2-1 strain (AID 157); settings: S. cerevisiae mec2-1 strain, hits give high values
Method in brief: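 Test agents were screened against the mec2-1 yeast strain, with defined DNA repair or cell cycle alteration. Growth was scored as inhibition against vehicle-only controls.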

[2] = NCI Yeast Anticancer Drug Screen. Data for the sgs1 mgt1 strain (AID 161);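 also: 0% = growth of cultures given vehicle only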; settings: S. cerevisiae sgs1 mgt1 strain, hits give high values
Method in brief: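 Mutant yeast exposed to compound; growth scored against vehicle-only wells.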

[3] = NCI Yeast Anticancer Drug Screen. Data for the cln2 rad14 strain (AID 165);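 also: 0% = growth equal to vehicle treated cultures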; settings: S. cerevisiae cln2 rad14 strain, hits give high values
Method in brief: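 Growth of compound-exposed yeast (cln2 rad14 genotype) measured and expressed as inhibition relative to vehicle.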

[4] = NCI Yeast Anticancer Drug Screen. Data for the bub3 strain (AID 167); settings: S. cerevisiae bub3 mutant strain, hits give high values
Method in brief: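 Steps: expose the mutant yeast strain to compound; grow alongside vehicle-treated cultures; measure growth; express inhibition against the vehicle cultures.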

[5] = NCI Yeast Anticancer Drug Screen. Data for the mlh1 rad18 strain (AID 175); settings: S. cerevisiae mlh1 rad18 strain growth inhibition, hits give high values
Method in brief: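 In this whole-cell yeast screen, a strain with altered DNA damage repair is challenged with compound, and its growth is measured against matched vehicle-treated controls.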

[6] = NCI Yeast Anticancer Drug Screen. Data for the rad50 strain (AID 155);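 also: 0% = growth of vehicle-only cultures of the same strain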; settings: S. cerevisiae rad50 strain growth inhibition, hits give high values
Method in brief: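 Inhibition values express reduced yeast growth in compound-treated cultures relative to vehicle-treated controls.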

[7] = at 5.0 µM (retest, dose inferred, filed as 0.5)
[8] = at 50.0 µM (retest, dose inferred, filed as 5.0)

Structure (SMILES)	growth inhibition [1, 7] [%]	growth inhibition [1, 8]	growth inhibition ([1]; at 50.0 µM)	growth inhibition [2, 7] [%]	growth inhibition [2, 8]	growth inhibition ([2]; at 50.0 µM)	growth inhibition [3, 7] [%]	growth inhibition [3, 8]	growth inhibition ([3]; at 50.0 µM)	growth inhibition [4, 7] [%]	growth inhibition [4, 8]	growth inhibition ([4]; at 50.0 µM)	growth inhibition [5, 7] [%]	growth inhibition [5, 8]	growth inhibition ([5]; at 50.0 µM)	growth inhibition [6, 7] [%]	growth inhibition [6, 8]	growth inhibition ([6]; at 50.0 µM)
Cc1cc(C)c([O-])c(-[n+]2c(-c3ccccc3)cc(-c3ccccc3)cc2-c2ccccc2)c1	1	1%	92.5% (active)	22	22%	91% (active)	-8	-8%	89.8% (active)	-2	-2%	92.2% (active)	3	3%	89.7% (active)	–	–	–
CO/C(=N\N=C(/c1ccccc1)C(F)(F)F)c1ccncc1	–	–	–	15	76% (active)	71.8% (active)	25	52%	44.5%	2	79% (active)	75.2% (active)	0	66%	65%	44	75% (active)	45%
CC(C)Cn1cnc2c(SCc3ccc(Cl)cc3Cl)nc(N)nc21	-1	38%	29.9%	20	45%	90.8% (active)	-15	44%	41.2%	4	32%	38.7%	-3	66%	66.8%	–	–	–
Cc1cc(Br)ccc1NC(=O)/C=C/C(=O)O	–	–	–	-17	-4%	17.4%	10	22%	7.15%	-4	-13%	20.2%	0	-16%	1.25%	-23	-36%	0.1%
CC[n+]1ccc(Nc2ccc(NC(=O)c3ccc(C(=O)Nc4ccc(Nc5cc[n+](CC)c(N)n5)cc4)cc3)cc2)nc1N	30	99% (active)	98.9% (active)	–	–	–	-3	98% (active)	97.3% (active)	28	96% (active)	98% (active)	50	99% (active)	98.3% (active)	24	98% (active)	98.2% (active)
O=C1c2ccc(S(=O)(=O)O)cc2C(=O)c2ccc(S(=O)(=O)O)cc21	-1	21%	25.5%	5	36%	47.5%	2	26%	-62.8%	1	19%	55.4%	4	31%	74% (active)	–	–	–
CN(C)c1ccc(/C=C/c2nc3ccccc3[nH]2)cc1	-9	77% (active)	56.8%	–	–	–	-7	67%	16.7%	-10	54%	14.6%	-13	97% (active)	80% (active)	-2	89% (active)	54%
O=[N+]([O-])c1ccccc1NCCO	3	0%	-5.65%	-2	-12%	-0.15%	2	4%	28.8%	3	2%	-14.2%	2	3%	-24.9%	–	–	–
O=C(Nc1ccc(Cl)cc1Cl)C1C(=O)OC2(CCCCC2)OC1=O	–	–	–	30	97% (active)	55.6%	37	98% (active)	62.8%	45	98% (active)	62.3%	37	97% (active)	87.2% (active)	24	96% (active)	84.5% (active)
CC(CN(C)C)C(=O)c1ccccc1 (stereo unspecified)	–	–	-43.7% and -18.4% and 16.6%	–	–	-4.85% and -15.9% and 18.1%	–	–	20.3% and -14.4% and 14.4%	–	–	-23.1% and -11.6% and 18.4%	–	–	0.3% and -18.9% and 23.1%	–	–	-3.95% and -8.85% and 34%
O=C1C(c2ccccc2)=[N+]([O-])c2cc([N+](=O)[O-])c(/C(Cl)=C/c3ccccc3)cc21	5	33%	94.5% (active)	–	–	–	11	9%	39.2%	7	7%	97.9% (active)	3	3%	96.2% (active)	4	8%	54.8%
